Assay [1] is described as follows: BSK_4H_Eotaxin3: BioMAP Diversity Plus: 4H Assay for Eotaxin 3 Biomarker Activity (AID 2283000).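 As to outcome: CCL26 protein level quantified by ELISA in parallel with SRB cytotoxicity check.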 As to conditions: primary human endothelial cells (HUVEC); actives raise or lower the signal. The gist of the method:
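Readout is Eotaxin-3 (CCL26) level by ELISA in primary human umbilical vein endothelial cells harvested 24 h after chemical exposure; activity fitted in both directions against DMSO control.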

For assay [2], the target named is human Peroxisome Proliferator-activated Receptor alpha (PPARa), PPARA (gene 5465) (UniProt Q07869). Put plainly: ATG_PPARa_TRANS: Attagene TRANS-FACTORIAL HepG2 Assay for human Peroxisome Proliferator-activated Receptor alpha (PPARa) (AID 2283001; active = hit-call score of the fitted dose curve at least 0.9, where 1 is the maximum;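 as to AC50: potency for gain of reporter signal over DMSO so agonist or activator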). The gist of the method:
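Reporter transcripts from GAL4-UAS units in transfected HepG2 were quantified 24 h after dosing. Detection used reverse transcription, PCR, fluorescent primer extension and capillary electrophoresis, with DMSO as baseline.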

Read-out in assay [3]: Intercellular Adhesion Molecule 1 (ICAM1), ICAM1 (gene 3383)
Kind of assay: BSK_3C_ICAM1: BioMAP Diversity Plus: 3C Assay for Intercellular Adhesion Molecule 1 (ICAM1) Biomarker Activity (AID 2283003). The conditions noted are these: primary human endothelial cells (HUVEC); actives raise or lower the signal. The gist of the method:
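Primary human umbilical vein endothelial cells in the BioMAP 3C system were exposed to chemicals for 24 h, then ICAM-1 was quantified by ELISA. Activity was fitted bidirectionally against the DMSO negative control baseline.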

Assay [4] addresses human Retinoic Acid Receptor beta (RARb), RARB (gene 5915) (UniProt P10826). Put plainly: ATG_RARb_TRANS: Attagene TRANS-FACTORIAL HepG2 Assay for human Retinoic Acid Receptor beta (AID 2283004; active = hit-call score of the fitted dose curve at least 0.9, where 1 is the maximum). An outline of the steps: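 Readout is reporter mRNA induction: RNA reverse-transcribed, PCR-amplified, FAM-labelled, HpaI-cut and resolved by capillary electrophoresis. Transiently transfected HepG2 cells carrying exogenous NR–Gal4 chimeras were dosed for 24 h; activity fitted upward relative to DMSO.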

Assay [5] addresses Retinoic acid receptor alpha (Homo sapiens) (UniProt P10276). Kind of assay: ATG_RARa_TRANS: Attagene TRANS-FACTORIAL HepG2 Assay for human Retinoic Acid Receptor alpha (RARa) (AID 2283005; active = hit-call score of the fitted dose curve at least 0.9, where 1 is the maximum). An outline of the steps: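 Reporter transcripts, measured by RT-PCR with fluorescent labeling and capillary electrophoresis after 24 h dosing, reflect activity of an exogenous human RARa–GAL4 fusion in transiently transfected HepG2. Fitted for increase relative to DMSO.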

A short description of assay [6]: BSK_3C_Proliferation: Cell Proliferation Assessment in the BioMAP Diversity Plus: 3C Assay (AID 2283006).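 As to AC50: potency may reflect either rise or fall in cell number versus DMSO.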 The conditions noted are these: primary human endothelial cells (HUVEC). The gist of the method:
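Human umbilical vein endothelial cells were grown sub-confluent and exposed to chemical for 48 h, then fixed with 10% TCA and stained with 0.1% sulforhodamine B; absorbance at 560 nm gave relative cell number, fitted bidirectionally against DMSO baseline.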

For assay [7], the target named is human Retinoic Acid Receptor gamma (RARg), RARG (gene 5916) (UniProt P13631). Kind of assay: ATG_RARg_TRANS: Attagene TRANS-FACTORIAL HepG2 Assay for human Retinoic Acid Receptor gamma (RARg) (AID 2283009; active = hit-call score of the fitted dose curve at least 0.9, where 1 is the maximum). An outline of the steps: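 HepG2 cells transiently transfected with multiplexed reporter units expressing chimeric RARg-GAL4 and GAL4-UAS-driven reporters; 24 h compound exposure. Reporter mRNA quantified by RT-PCR with fluorescent labelling and capillary electrophoresis; gain-of-signal fitted relative to DMSO baseline.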

The target of assay [8] is Retinoic acid receptor RXR-alpha (Homo sapiens) (UniProt P19793). Kind of assay: ATG_RXRa_TRANS: Attagene TRANS-FACTORIAL HepG2 Assay for human Retinoid X Receptor alpha (RXRa) (AID 2283012; active = hit-call score of the fitted dose curve at least 0.9, where 1 is the maximum). The gist of the method:
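HepG2 cells transiently transfected with multiplexed GAL4-UAS reporter units and chimeric NR-GAL4 fusions, dosed 24 h. Reporter mRNA measured by RT-PCR, FAM labelling, HpaI digestion and capillary electrophoresis; gain-of-signal fitted relative to DMSO baseline.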

Assay [9] addresses human Thyroid Receptor alpha (THRa1), THRA (gene 7067) (UniProt P10827). Put plainly: ATG_THRa1_TRANS: Attagene TRANS-FACTORIAL HepG2 Assay for human Thyroid Receptor alpha (THRa1) (AID 2283014; active = hit-call score of the fitted dose curve at least 0.9, where 1 is the maximum). The gist of the method:
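Transient HepG2 transfection, NR-Gal4 chimera driving GAL4-UAS reporters; 24 h compound exposure; total RNA, oligo(dT) RT, PCR, fluorescent primer extension, capillary electrophoresis. Upward direction vs DMSO control.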

Read-out in assay [10]: E-selectin (Homo sapiens) (UniProt P16581)
Kind of assay: BSK_3C_Eselectin: BioMAP Diversity Plus: 3C Assay for Eselectin Biomarker Activity (AID 2283015).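 Also: cell surface E-selectin protein quantified by ELISA 24 h after dosing.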 As to conditions: primary human endothelial cells (HUVEC); actives raise or lower the signal. The gist of the method: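 HUVEC, 3C stimulation; compound exposure 24 h; E-selectin by ELISA; gain- or loss-of-signal fitted bidirectionally vs DMSO baseline.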

Read-out in assay [11]: Interleukin-1 alpha (IL1a), IL1A (gene 3552)
Put plainly: BSK_BE3C_IL1a: BioMAP Diversity Plus: BE3C Assay for Interleukin-1 alpha (IL1a) Biomarker Activity (AID 2283016). As to conditions: primary human bronchial epithelial cells; actives raise or lower the signal. An outline of the steps: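 Human primary bronchial epithelial cells (BE3C system) were dosed with compound and IL-1a measured by ELISA 24 h later. Activity was fitted bidirectionally against DMSO baseline; cytotoxicity was tracked in parallel cultures by SRB total-protein staining.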

Read-out in assay [12]: Monocyte Chemoattractant Protein-1 (MCP1), CCL2 (gene 6347)
Put plainly: BSK_3C_MCP1: BioMAP Diversity Plus: 3C Assay for Monocyte Chemoattractant Protein-1 (MCP1) Biomarker Activity (AID 2283017). As to conditions: primary human endothelial cells (HUVEC); actives raise or lower the signal. The gist of the method: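 HUVEC, 3C system; 24 h chemical exposure; MCP-1 by ELISA; bidirectional curve fit vs DMSO baseline.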

Read-out in assay [13]: Interleukin-8 (IL8), CXCL8 (gene 3576)
Put plainly: BSK_3C_IL8: BioMAP Diversity Plus: 3C Assay for Interleukin-8 (IL8) Biomarker Activity (AID 2283020). As to conditions: primary human endothelial cells (HUVEC); actives raise or lower the signal. The gist of the method: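 Primary human umbilical vein endothelial cells (3C system) were exposed to test chemical for 24 h, then IL-8 was quantified by ELISA. Responses were fitted bidirectionally against DMSO vehicle as baseline.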

Assay [14] addresses human Peroxisome Proliferator-activated Receptor delta (PPARd), PPARD (gene 5467) (UniProt Q03181). Kind of assay: ATG_PPARd_TRANS: Attagene TRANS-FACTORIAL HepG2 Assay for human Peroxisome Proliferator-activated Receptor delta (PPARd) (AID 2283002; active = hit-call score of the fitted dose curve at least 0.9, where 1 is the maximum). The gist of the method:
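Read-out is induced reporter mRNA, quantified by RT-PCR with fluorescent labelling and capillary electrophoresis after 24 h dosing. Cells are HepG2 transiently carrying multiple GAL4-UAS reporter units driven by exogenous NR-GAL4 chimeras; DMSO serves as baseline.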

Assay [15] concerns the target Peroxisome proliferator-activated receptor gamma (Homo sapiens) (UniProt P37231). Kind of assay: ATG_PPARg_TRANS: Attagene TRANS-FACTORIAL HepG2 Assay for human Peroxisome Proliferator-activated Receptor-gamma (PPARg) (AID 2283007; active = hit-call score of the fitted dose curve at least 0.9, where 1 is the maximum). An outline of the steps: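 Twenty-four hours after chemical dosing of transiently transfected HepG2 cells, isolated RNA was converted to cDNA, reporter sequences amplified and 6-FAM-labelled, then HpaI-digested and analysed by capillary electrophoresis. Signal increase against DMSO was fitted.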

Assay [16] has as its target Nuclear receptor subfamily 1 group I member 2 (Homo sapiens) (UniProt O75469). Kind of assay: ATG_PXR_TRANS: Attagene TRANS-FACTORIAL HepG2 Assay for human Pregnane X Receptor (PXR) (AID 2283008; active = hit-call score of the fitted dose curve at least 0.9, where 1 is the maximum). An outline of the steps: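 Fluorescence intensity of FAM-labelled, HpaI-digested reporter amplicons, separated by capillary electrophoresis, quantifies induction. HepG2 cells with PXR-Gal4 trans-reporter system were exposed 24 h; DMSO defines baseline.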

The target in assay [17] is human Retinoid X Receptor beta (RXRb), RXRB (gene 6257) (UniProt P28702). Put plainly: ATG_RXRb_TRANS: Attagene TRANS-FACTORIAL HepG2 Assay for human Retinoid X Receptor beta (RXRb) (AID 2283013; active = hit-call score of the fitted dose curve at least 0.9, where 1 is the maximum). An outline of the steps:
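HepG2 cells transiently transfected with multiplexed reporter units driven by GAL4-UAS and exogenous chimeric NR-Gal4 proteins; treated 24 h. Reporter mRNA measured by RT-PCR, 6-FAM labelling and capillary electrophoresis; gain-of-signal fitted versus DMSO baseline.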

Read-out in assay [18]: Monocyte Chemoattractant Protein-1 (MCP1), CCL2 (gene 6347)
Put plainly: BSK_4H_MCP1: BioMAP Diversity Plus: 4H Assay for Monocyte Chemoattractant Protein-1 (MCP1) Biomarker Activity (AID 2283018). The conditions noted are these: primary human endothelial cells (HUVEC); actives raise or lower the signal. An outline of the steps:
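Human umbilical vein endothelial cells (4H system) dosed with chemical; MCP-1 measured by ELISA 24 h after dosing. Bidirectional curve fitting against DMSO negative control as baseline; parallel SRB total-protein staining tracks overt cytotoxicity.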

Read-out in assay [19]: Human Leukocyte Antigen - DR isotype (HLADR), HLA-DRA (gene 3122)
Put plainly: BSK_3C_HLADR: BioMAP Diversity Plus: 3C Assay for Human Leukocyte Antigen - DR isotype (HLADR) Biomarker Activity (AID 2283019).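 Also: ELISA of cell-surface HLA-DR on HUVEC 24 h after dosing.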 The conditions noted are these: primary human endothelial cells (HUVEC); actives raise or lower the signal. An outline of the steps: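 HUVEC, 3C stimulation, 24 h post-dose; HLA-DR by ELISA; bidirectional curve fit vs DMSO baseline; gain or loss of signal scored.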

Assay [20] addresses human RAR-related Orphan Receptor gamma (RORg), RORC (gene 6097) (UniProt P51449). Kind of assay: ATG_RORg_TRANS: Attagene TRANS-FACTORIAL HepG2 Assay for human RAR-related Orphan Receptor gamma (RORg) (AID 2283011; active = hit-call score of the fitted dose curve at least 0.9, where 1 is the maximum). The gist of the method:
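Transient MRTU transfection of HepG2 (TRANS format, exogenous NR-Gal4 chimera). 24 h dosing. Total RNA → oligo(dT) RT → PCR → 6-FAM labelling → HpaI cut → CE. Gain vs DMSO.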

Records with an inconclusive call do not appear. The source made the active and inactive calls. The calls were made as follows, unless noted: active = hit-call score of the fitted dose curve at least 0.9, where 1 is the maximum; inactive = score below 0.9.

human Retinoic Acid Receptor gamma (RARg), RARG (gene 5916), sequence (P13631 whole entry, looked up, the tested form may be a part): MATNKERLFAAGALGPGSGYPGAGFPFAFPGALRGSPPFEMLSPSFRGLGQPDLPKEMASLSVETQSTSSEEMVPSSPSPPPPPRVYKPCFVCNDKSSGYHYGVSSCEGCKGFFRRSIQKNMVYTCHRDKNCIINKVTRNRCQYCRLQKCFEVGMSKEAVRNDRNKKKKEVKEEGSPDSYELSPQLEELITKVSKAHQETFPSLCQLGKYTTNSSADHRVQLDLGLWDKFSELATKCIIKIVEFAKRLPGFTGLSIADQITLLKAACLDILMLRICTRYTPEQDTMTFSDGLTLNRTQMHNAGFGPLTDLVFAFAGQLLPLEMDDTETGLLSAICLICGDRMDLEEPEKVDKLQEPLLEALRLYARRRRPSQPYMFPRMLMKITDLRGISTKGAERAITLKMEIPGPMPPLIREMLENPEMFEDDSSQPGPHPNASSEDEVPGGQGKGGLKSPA
Nuclear receptor subfamily 1 group I member 2 (Homo sapiens), sequence (O75469 whole entry, looked up, the tested form may be a part): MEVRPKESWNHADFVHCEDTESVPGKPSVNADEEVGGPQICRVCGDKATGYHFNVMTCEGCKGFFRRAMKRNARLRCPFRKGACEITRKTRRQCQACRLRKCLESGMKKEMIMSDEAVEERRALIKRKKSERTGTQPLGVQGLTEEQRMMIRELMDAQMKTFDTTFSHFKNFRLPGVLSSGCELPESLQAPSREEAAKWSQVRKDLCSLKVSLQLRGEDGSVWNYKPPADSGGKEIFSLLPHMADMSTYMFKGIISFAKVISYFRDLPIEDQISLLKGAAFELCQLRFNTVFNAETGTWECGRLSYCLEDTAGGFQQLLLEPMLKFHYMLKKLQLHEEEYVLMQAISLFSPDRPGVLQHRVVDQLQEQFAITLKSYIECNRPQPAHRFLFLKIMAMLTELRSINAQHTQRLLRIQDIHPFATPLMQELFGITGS
Peroxisome proliferator-activated receptor gamma (Homo sapiens), sequence (P37231 whole entry, looked up): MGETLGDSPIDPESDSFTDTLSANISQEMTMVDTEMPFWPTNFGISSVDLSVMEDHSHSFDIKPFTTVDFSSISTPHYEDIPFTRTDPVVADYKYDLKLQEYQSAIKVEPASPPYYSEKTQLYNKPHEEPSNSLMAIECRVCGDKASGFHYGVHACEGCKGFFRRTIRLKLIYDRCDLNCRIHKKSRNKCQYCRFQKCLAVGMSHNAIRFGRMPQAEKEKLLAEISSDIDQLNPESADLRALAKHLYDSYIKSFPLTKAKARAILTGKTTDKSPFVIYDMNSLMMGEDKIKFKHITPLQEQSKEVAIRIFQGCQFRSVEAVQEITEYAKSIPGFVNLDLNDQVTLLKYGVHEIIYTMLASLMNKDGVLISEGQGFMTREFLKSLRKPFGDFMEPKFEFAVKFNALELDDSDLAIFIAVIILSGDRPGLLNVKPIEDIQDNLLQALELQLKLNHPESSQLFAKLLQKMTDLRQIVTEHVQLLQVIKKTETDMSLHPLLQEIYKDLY
human Retinoic Acid Receptor beta (RARb), RARB (gene 5915), sequence (P10826 whole entry, looked up, the tested form may be a part): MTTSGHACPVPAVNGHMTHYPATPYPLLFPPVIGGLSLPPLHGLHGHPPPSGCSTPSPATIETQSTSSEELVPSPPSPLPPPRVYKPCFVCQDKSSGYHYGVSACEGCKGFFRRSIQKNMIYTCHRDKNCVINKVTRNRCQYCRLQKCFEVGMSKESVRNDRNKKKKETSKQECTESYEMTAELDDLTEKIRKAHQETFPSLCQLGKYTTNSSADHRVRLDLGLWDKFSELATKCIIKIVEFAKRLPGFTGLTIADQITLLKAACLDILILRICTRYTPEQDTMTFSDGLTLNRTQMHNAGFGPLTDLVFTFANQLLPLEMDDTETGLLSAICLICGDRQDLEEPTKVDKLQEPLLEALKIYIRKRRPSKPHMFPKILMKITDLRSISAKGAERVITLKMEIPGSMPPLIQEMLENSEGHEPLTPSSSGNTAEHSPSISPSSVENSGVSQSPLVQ
Retinoic acid receptor RXR-alpha (Homo sapiens), sequence (P19793 whole entry, looked up, the tested form may be a part): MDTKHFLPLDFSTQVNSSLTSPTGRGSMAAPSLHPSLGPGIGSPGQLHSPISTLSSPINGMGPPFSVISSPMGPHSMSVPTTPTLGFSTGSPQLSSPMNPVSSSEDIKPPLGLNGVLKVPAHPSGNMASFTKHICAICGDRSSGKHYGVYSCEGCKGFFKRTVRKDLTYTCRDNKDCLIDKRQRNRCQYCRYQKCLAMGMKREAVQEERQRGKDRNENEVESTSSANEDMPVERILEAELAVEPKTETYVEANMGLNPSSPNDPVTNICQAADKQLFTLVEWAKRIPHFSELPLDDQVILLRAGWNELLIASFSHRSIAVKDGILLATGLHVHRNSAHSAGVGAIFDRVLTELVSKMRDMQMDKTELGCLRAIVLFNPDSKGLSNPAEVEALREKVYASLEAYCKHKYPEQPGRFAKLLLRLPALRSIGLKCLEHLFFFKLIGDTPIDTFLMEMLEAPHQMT
Retinoic acid receptor alpha (Homo sapiens), sequence (P10276 whole entry, looked up, the tested form may be a part): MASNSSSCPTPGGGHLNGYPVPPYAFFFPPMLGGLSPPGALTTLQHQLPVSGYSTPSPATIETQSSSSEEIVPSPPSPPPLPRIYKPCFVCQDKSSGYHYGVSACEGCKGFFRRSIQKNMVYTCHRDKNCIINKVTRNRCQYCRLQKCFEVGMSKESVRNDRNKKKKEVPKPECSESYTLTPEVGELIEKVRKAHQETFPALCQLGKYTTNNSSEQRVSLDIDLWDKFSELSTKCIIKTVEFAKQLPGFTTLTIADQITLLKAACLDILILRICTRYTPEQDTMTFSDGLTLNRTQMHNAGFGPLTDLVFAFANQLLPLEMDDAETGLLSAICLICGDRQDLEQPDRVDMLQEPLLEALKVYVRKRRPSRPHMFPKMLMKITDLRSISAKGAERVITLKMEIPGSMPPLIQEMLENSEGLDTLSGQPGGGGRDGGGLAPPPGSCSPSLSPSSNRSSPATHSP
human Retinoid X Receptor beta (RXRb), RXRB (gene 6257), sequence (P28702 whole entry, looked up, the tested form may be a part): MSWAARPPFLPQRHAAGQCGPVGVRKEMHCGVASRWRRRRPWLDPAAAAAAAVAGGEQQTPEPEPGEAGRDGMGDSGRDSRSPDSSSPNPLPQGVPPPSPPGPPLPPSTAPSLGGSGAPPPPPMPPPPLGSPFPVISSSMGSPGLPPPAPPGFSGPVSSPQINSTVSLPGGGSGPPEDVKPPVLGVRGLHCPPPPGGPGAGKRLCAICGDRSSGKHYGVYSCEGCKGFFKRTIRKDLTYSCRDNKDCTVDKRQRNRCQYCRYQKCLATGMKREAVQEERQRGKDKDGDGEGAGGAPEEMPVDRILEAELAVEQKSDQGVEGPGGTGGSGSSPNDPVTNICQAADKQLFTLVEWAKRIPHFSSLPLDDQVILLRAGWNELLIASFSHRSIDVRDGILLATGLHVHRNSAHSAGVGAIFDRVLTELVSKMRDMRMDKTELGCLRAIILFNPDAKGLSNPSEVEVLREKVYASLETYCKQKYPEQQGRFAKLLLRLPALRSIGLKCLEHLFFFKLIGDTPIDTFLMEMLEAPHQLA
human Peroxisome Proliferator-activated Receptor alpha (PPARa), PPARA (gene 5465), sequence (Q07869 whole entry, looked up, the tested form may be a part): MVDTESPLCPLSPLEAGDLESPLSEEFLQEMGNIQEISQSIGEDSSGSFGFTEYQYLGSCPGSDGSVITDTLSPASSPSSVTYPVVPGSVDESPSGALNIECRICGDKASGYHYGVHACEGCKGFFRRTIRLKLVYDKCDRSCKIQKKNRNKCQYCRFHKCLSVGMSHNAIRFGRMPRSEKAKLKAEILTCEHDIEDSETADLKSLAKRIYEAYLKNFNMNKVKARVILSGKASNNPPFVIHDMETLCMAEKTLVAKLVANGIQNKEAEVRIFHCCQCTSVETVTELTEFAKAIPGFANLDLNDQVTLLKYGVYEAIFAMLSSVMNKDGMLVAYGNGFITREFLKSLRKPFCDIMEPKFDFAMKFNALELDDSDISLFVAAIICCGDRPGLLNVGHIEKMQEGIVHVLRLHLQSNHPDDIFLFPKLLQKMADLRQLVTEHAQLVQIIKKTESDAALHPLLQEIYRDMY
E-selectin (Homo sapiens), sequence (P16581 whole entry, looked up): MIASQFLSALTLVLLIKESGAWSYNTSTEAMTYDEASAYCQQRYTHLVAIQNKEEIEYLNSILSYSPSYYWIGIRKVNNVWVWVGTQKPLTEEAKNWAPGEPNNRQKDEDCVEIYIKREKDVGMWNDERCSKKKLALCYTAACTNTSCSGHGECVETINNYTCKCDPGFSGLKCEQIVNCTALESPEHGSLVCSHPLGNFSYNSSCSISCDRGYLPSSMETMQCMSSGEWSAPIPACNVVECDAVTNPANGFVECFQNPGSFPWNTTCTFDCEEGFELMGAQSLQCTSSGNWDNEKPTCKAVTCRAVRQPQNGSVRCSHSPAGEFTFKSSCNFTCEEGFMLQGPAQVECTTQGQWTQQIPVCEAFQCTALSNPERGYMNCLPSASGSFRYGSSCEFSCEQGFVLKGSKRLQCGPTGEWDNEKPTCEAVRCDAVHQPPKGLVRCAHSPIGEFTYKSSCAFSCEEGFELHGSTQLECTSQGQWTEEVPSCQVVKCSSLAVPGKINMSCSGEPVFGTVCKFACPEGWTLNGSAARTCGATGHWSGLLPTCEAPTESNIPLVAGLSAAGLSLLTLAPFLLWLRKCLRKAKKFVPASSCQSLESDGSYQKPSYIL
human Peroxisome Proliferator-activated Receptor delta (PPARd), PPARD (gene 5467), sequence (Q03181 whole entry, looked up, the tested form may be a part): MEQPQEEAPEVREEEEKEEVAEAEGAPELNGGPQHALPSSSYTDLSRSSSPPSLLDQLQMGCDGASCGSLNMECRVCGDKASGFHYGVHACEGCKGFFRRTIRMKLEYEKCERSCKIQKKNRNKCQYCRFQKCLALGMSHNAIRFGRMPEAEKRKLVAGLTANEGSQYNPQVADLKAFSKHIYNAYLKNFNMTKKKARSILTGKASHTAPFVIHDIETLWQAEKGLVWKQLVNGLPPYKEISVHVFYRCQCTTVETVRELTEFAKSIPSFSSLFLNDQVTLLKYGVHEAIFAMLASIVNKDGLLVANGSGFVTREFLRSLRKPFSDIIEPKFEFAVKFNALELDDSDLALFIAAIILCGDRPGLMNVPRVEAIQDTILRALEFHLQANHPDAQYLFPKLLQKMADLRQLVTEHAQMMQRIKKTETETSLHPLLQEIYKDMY

In the case of `CCCCCCCCCCCCCCCC`, the outcome in [1], in assay [2], in assay [3], in assay [4], in assay [5] and in assay [6] was inactive. The molecule was called inactive in [7], in assay [8], in assay [9], in assay [10], in [11] and in [12]. In addition, the result in assay [13] was inactive.
For orientation: AC50 means the concentration giving half of the maximal activity seen. Regarding `CC(C)(C)c1cc(O)c(C(C)(C)C)cc1O`, the AC50 in assay [1] is 6.65 µM (active); in assay [6] it was 8.74 µM (active); in assay [15] it was 38.7 µM (active); in assay [16], 2.99 µM (active); in assay [8], 60.2 µM (active); in [17], 59.4 µM (active). Besides, the AC50 in assay [18] is 2.88 µM (active). Moreover, the result in [2], in assay [14], in assay [3], in assay [4], in assay [5] and in assay [7] was inactive. Moreover, the result in assay [10], in [11] and in assay [12] was inactive.
`COC(=O)c1ccc(O)cc1`: the outcome in [1], in assay [2], in [3], in assay [6], in assay [16] and in assay [10] was inactive. Further, the outcome in [11], in assay [12], in [19] and in [13] was inactive. In addition, the AC50 in assay [17] was 55.3 µM (active).
For the molecule `CCOC(=O)C(C)(C)Oc1ccc(Cl)cc1`, the outcome in [1], in assay [3], in assay [6], in assay [15], in assay [20] and in assay [8] was inactive. The result in assay [17], in [10], in assay [11], in [12] and in assay [18] was inactive. Also, the AC50 in [2] was 37.2 µM (active).
As for `CC(=O)C(C)=CC1C(C)=CCCC1(C)C` (stereo not given), the result in [1], in assay [2], in assay [14], in assay [3], in [6] and in [8] was inactive. The outcome in [10], in assay [11], in [12], in [18] and in assay [19] was inactive. In addition, the AC50 in assay [17] was 27.9 µM (active).
In the case of `CCCCc1ccc2c(n1)[C@@H](c1ccc(OC)cc1C[C@H](C)C(=O)O)[C@H](C(=O)O)[C@H]2c1ccc2c(c1)OCO2`, the outcome in [1], in assay [2], in assay [3], in [6], in assay [16] and in [20] was inactive. The molecule was called inactive in assay [8], in [10], in assay [11], in assay [12] and in assay [13].
As for `COCCOC[C@H](CC1(C(=O)NC2CCC(C(=O)O)CC2)CCCC1)C(=O)Oc1ccc2c(c1)CCC2` (stereo not given in full), the result in assay [1], in assay [2], in assay [14], in [3], in [4] and in assay [6] was inactive. Moreover, the call in assay [15], in assay [7], in assay [8], in [10], in assay [11] and in assay [12] was inactive. Also, in assay [19], the result was inactive. In [16], the AC50 was 20.6 µM (active).
Turning to `Cc1c(C(=O)O)c(O)cc2c1C(=O)c1c(O)c([C@@H]3O[C@H](CO)[C@@H](O)[C@H](O)[C@H]3O)c(O)c(O)c1C2=O`, the outcome in assay [1], in assay [2], in assay [3], in assay [5], in [6] and in assay [15] was inactive. For the same molecule, the molecule was called inactive in assay [7], in assay [17], in assay [10], in [11], in assay [12] and in [18]. In addition, the result in assay [19] and in assay [13] was inactive.
For `CCCCCCCCCCO`, the result in assay [1], in [3], in assay [4], in assay [7], in assay [10] and in assay [11] was inactive. For the same molecule, the result in [12], in [18] and in [19] was inactive. The results for the AC50 in [2], in assay [6] and in [15] were 128 µM (active), 33 µM (active) and 41.1 µM (active), respectively.

These data come from PubChem BioAssay (EPA / NIEHS).
